PubChem BioAssay (NCI)
Compounds without any hit were thinned out: in the full panel of roughly 83,000, 20% have a hit.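 Treatment: one concentration, 48 hours, 96-well format. Scoring: percent growth, with anything below 10 considered active.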 Unmarked numbers belong to inactive results. Activity calls are given as the source filed them.

What was measured:
Assay in all cases: NCI-60 one-dose screen, 48 h (100 = growth as untreated, 0 = no growth, -100 = all killed)
Details in all cases: 10 µM unless noted
RPMI-8226 leukemia = tested on: RPMI-8226 leukemia
OVCAR-8 ovarian = tested on: OVCAR-8 ovarian
OVCAR-5 ovarian = tested on: OVCAR-5 ovarian
OVCAR-4 ovarian = tested on: OVCAR-4 ovarian
SK-OV-3 ovarian = tested on: SK-OV-3 ovarian
IGROV1 ovarian = tested on: IGROV1 ovarian
OVCAR-3 ovarian = tested on: OVCAR-3 ovarian
HS 578T breast = tested on: HS 578T breast
NCI/ADR-RES ovarian = tested on: NCI/ADR-RES ovarian
T-47D breast = tested on: T-47D breast
BT-549 breast = tested on: BT-549 breast
MDA-MB-435 melanoma = tested on: MDA-MB-435 melanoma
SW-620 colon = tested on: SW-620 colon
MCF7 breast = tested on: MCF7 breast
HCT-116 colon = tested on: HCT-116 colon
HCC-2998 colon = tested on: HCC-2998 colon
KM12 colon = tested on: KM12 colon

Compound	growth (RPMI-8226 leukemia)	growth (OVCAR-8 ovarian) [%]	growth (OVCAR-5 ovarian) [%]	growth (OVCAR-4 ovarian) [%]	growth (SK-OV-3 ovarian) [%]	growth (IGROV1 ovarian)	growth (OVCAR-3 ovarian)	growth (HS 578T breast)	growth (NCI/ADR-RES ovarian)	growth (T-47D breast) [%]	growth (BT-549 breast)	growth (MDA-MB-435 melanoma)	growth (SW-620 colon)	growth (MCF7 breast)	growth (HCT-116 colon)	growth (HCC-2998 colon)	growth (KM12 colon)
COc1cc(-c2nc3sccn3c2-c2ccnc(NCCCNS(=O)(=O)c3ccc(F)cc3)n2)ccc1F	9.51% (active)	26.7	112	51.9	90.4	69.6%	65.9%	92.6%	34.2%	15.5	42.8%	65.8%	106%	76.1%	58.1%	95.5%	74.2%
Oc1ccc(Cl)cc1Cc1cc(Cl)cc(Cl)c1O	0.811% (active)	73.4	92.3	17.5	70.8	66%	-8.34% (active)	-14.8% (active)	24.6%	40.7	-11.4% (active)	15.4%	28%	60.1%	37.1%	70.6%	37.6%
COc1c(B(O)O)cc(C)cc1-c1nc2ccc3[nH]ncc3c2c2c1CCCC2	35.6%	53.3	89.3	102	63.5	60.8%	102%	18.2%	55.7%	78.5	24.2%	22.5%	8.73% (active)	54.6%	21.3%	62.9%	30.6%
COc1ccc(C(=O)/C=C/c2sc(Cl)nc2Cl)cc1	-25.4% (active)	22.9	47.1	42.2	39	11.1%	-3.81% (active)	58.5%	1.37% (active)	59	-4.31% (active)	15.7%	18.6%	-7.05% (active)	17.7%	-36% (active)	39%
COc1cc(C(=O)c2cc(C)c3[nH]c4ccc(O)cc4c3c2C)cc(OC)c1OC	8.34% (active)	27.3	38.9	48.3	46.5	12.1%	-45% (active)	38.1%	8.01% (active)	38.5	-1.57% (active)	-6.06% (active)	31.2%	11%	-5.93% (active)	20.6%	4.49% (active)
Cc1c(C(=O)N[C@@H](Cc2ccccc2)C(=O)C(=O)NCc2ccc(F)cc2)[nH]c2ccccc2c1=O	87.9%	102	104	90.6	99.6	96.8%	102%	105%	102%	103	110%	101%	97.5%	91.2%	99.9%	93.8%	101%
CC[C@H](C)C(=O)O[C@H]1CCC=C2C=C[C@H](C)[C@H](CC[C@@H]3CC=CC(=O)O3)[C@H]21	0.207% (active)	82	112	103	99.6	83.9%	73.2%	109%	90.9%	83.5	87.5%	86%	85.9%	72.3%	48.5%	101%	72.5%
CC1=NN(c2ccc(S(=O)(=O)O)cc2)C(=O)C1N=Nc1ccc(-c2ccc(N=Nc3ccc(OS(=O)(=O)c4ccc(C)cc4)cc3)c(S(=O)(=O)O)c2)cc1 (stereo unspecified)	74.5%	102	76.6	93.8	95.4	-7.99% (active)	111%	80%	97.9%	90.3	68.4%	95.1%	103%	88.7%	93.9%	104%	105%
Cc1nc2ccccc2n1CC1C(=O)NC(=O)NC1=O	115%	105	103	107	107	106%	119%	110%	99.3%	107	121%	101%	108%	100%	104%	127%	103%
CNc1nc2c(s1)C(c1cccc(F)c1)CC(=O)N2 (stereo unspecified)	106%	102	97.1	107	100	107%	99.1%	94.3%	103%	94.8	94.5%	99.9%	102%	95.2%	99.8%	104%	101%
O=C(CCc1nnc(-c2c(Cl)cccc2Cl)o1)c1nc2ccccc2[nH]1	30.9%	57.2	81.2	58.8	64.8	57.6%	66.4%	82.3%	63.3%	52	56.3%	-0.531% (active)	35.8%	44.7%	22.1%	65.9%	28.7%
COc1ccc(/C=N/Nc2cc(=O)[nH]c3ccc(Cl)cc23)cc1	36.6%	69.1	95.1	43.1	95.2	75.7%	11.8%	91.7%	78%	42.4	32.1%	43.2%	37.9%	35.2%	8.92% (active)	88.8%	46.6%
Fc1cc(-c2nnc3sc(-c4ccc(Cl)cc4Cl)nn23)c(Cl)cc1Cl	84%	82.6	96.6	26.2	77.1	86.1%	99.4%	-14.7% (active)	89.4%	68.4	79.4%	94.3%	81.7%	83.7%	45.9%	93%	96%
C[C@]12CC[C@@H]3c4cc(OC(F)F)c(OS(N)(=O)=O)cc4CC[C@H]3[C@@H]1CC[C@@H]2O	17.8%	35.3	49.3	63.2	40.8	34.5%	-49.8% (active)	27.8%	-1.45% (active)	43.7	41.8%	-70.8% (active)	28.1%	22.1%	21.3%	16.2%	12.2%
COc1ccc2cc(C(C)C(=O)Nc3ccc(-c4n[nH]c(=S)n4C4CCCCC4)cc3)ccc2c1 (stereo unspecified)	54.3%	75.6	101	88.1	105	88.9%	86.4%	75.1%	50.7%	69.7	90.9%	62.4%	92.2%	48.3%	48.6%	70.5%	55.9%
COc1cc(/C=C/c2c(C(C)=O)c(C)nc3ccccc23)cc(OC)c1OC	23.6%	52.6	61.3	52.7	36.6	32%	15.1%	-16.7% (active)	23.1%	39.7	48.4%	-0.529% (active)	29.6%	19.3%	23.9%	54.8%	29.1%
COc1ccc(C(=O)C(C)C)c2ccccc12	82.5%	126	98	108	107	128%	120%	90.8%	107%	92.2	113%	97.9%	95.2%	107%	101%	107%	101%
COc1cc(CCC[P+](c2ccccc2)(c2ccccc2)c2ccccc2)c(OC)c(OC)c1OC	68.4%	85.6	79.6	49.8	83.5	70.5%	72%	51.8%	77.7%	63.5	72.9%	0.374% (active)	82.6%	39%	61.9%	100%	75.9%
